Results filed as inconclusive are left out. Calls of active or inactive are those of the source. Unless noted, calls come from the whole dose curve.
Assays:
[1] = qHTS assay to identify small molecule agonists of the vitamin D receptor (VDR) signaling pathway - cell viability counter screen (AID 743224; active = well fitted curve in the direction sought with a large enough effect in the repeat runs; an effect the other way counts as inactive or inconclusive; note: nearly all actives have a fitted effect of over 50% in size; note: potency is the fitted concentration of half-maximal effect; for activity change, negative = cytotoxicity: series mostly up to about 63 µM; % is set by controls: 0 for no effect and ±100 for the full control effect)
Method in brief: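 Cells: VDR-bla, 2,000/well, settled 4 h. Treatment: compounds in DMSO, 16 h, 37C/5% CO2. Readout: CellTiter-Glo luminescence after 30 min RT.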

[2] = qHTS assay to identify small molecule agonists of the NFkB signaling pathway - cell viability counter screen (AID 1159515); note: series mostly up to about 61 µM; % is set by controls: 0 for no effect and ±100 for the full control effect; nearly all actives have a fitted effect of over 55% in size
Method in brief: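 Cells are seeded (2,000 NFkB-bla ME-180 per well), rested overnight, and dosed with DMSO-dissolved compounds for 5 hr at 37 C. Viability is then read by CellTiter-Glo luminescence after 30 min at room temperature.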

[3] = qHTS assay to identify small molecule agonists of the endoplasmic reticulum stress response signaling pathway (AID 1159516; active = well fitted activation curve with a large enough effect in the signal ratio in the repeat runs, not every such curve was filed as active; the % refers to the signal ratio; note: potency is the fitted concentration of half-maximal effect; for activation: % is set by controls: 0 for no effect and ±100 for the full control effect)
Method in brief: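 Cells are seeded at 1,500 per well and incubated overnight. Compounds in DMSO are added for 5 hr at 37 C, then beta-lactamase FRET substrate for 2 hr at room temperature, and fluorescence at 460 and 530 nm is measured.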

[4] = qHTS assay to identify small molecule agonists of the endoplasmic reticulum stress response signaling pathway - cell viability counter screen (AID 1159517);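 note: HeLa cells carrying an ER stress response element beta-lactamase reporter; series mostly up to about 61 µM; % is set by controls: 0 for no effect and ±100 for the full control effect; nearly all actives have a fitted effect of over 50% in size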
Method in brief: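 Cytotoxicity of test compounds toward ESRE-bla HeLa cells was assessed after 5 hr exposure. The luminescent CellTiter-Glo signal was measured 30 min after reagent addition.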

[5] = qHTS assay to identify small molecule antagonists of the retinoid-related orphan receptor gamma (ROR-gamma) signaling pathway - cell viability counter screen (AID 1159520; active = well fitted curve in the direction sought with a large enough effect in the repeat runs; an effect the other way counts as inactive or inconclusive; note: % is set by controls: 0 for no effect and ±100 for the full control effect; nearly all actives have a fitted effect of over 50% in size)
Method in brief: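 Tet-on ROR gamma CHO cells (1,000/well) were plated 4 hr, given compounds in DMSO for 2 hr at 37 C, then induced with 1 uM final doxycycline for 16 hr. Viability was read as ATP by CellTiter-Glo luminescence after 30 min.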

[6] = target: Nuclear receptor ROR-gamma (Homo sapiens) (UniProt P51449); experiment: qHTS assay to identify small molecule antagonists of the retinoid-related orphan receptor gamma (ROR-gamma) signaling pathway (AID 1159521; active = well fitted curve in the direction sought with a large enough effect in the repeat runs; an effect the other way counts as inactive or inconclusive; note: nearly all actives have a fitted effect of over 50% in size; note: potency is the fitted concentration of half-maximal effect;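 for activity change, negative = inhibition: CHO cells with doxycycline inducible ROR-gamma driving an RORE luciferase reporter; top concentration of the series differs between compounds; % is set by controls: 0 for no effect and ±100 for the full control effect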)
Method in brief: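 RORγ antagonism is scored from reduced reporter luminescence in Tet-on CHO cells. Induction used 1 uM final doxycycline hyclate for 16 h at 37 C, following a 2 h compound exposure.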

[7] = qHTS assay to identify small molecule agonists of the AP-1 signaling pathway - cell viability counter screen (AID 1159525); note: nearly all actives have a fitted effect of over 55% in size
Method in brief: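 Each titration point was normalised to DMSO and tetra n-octyl ammonium bromide controls. The read was Cell Titer Glo luminescence after 30 min at RT, following 5 h compound exposure of ME-180 AP-1-bla cells at 37 °C.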

[8] = qHTS assay to identify small molecule agonists of the AP-1 signaling pathway (AID 1159526); note: % is set by controls: 0 for no effect and ±100 for the full control effect
[9] = qHTS assay to identify small molecule antagonists of the vitamin D receptor (VDR) signaling pathway - cell viability counter screen (AID 743225; active = well fitted curve in the direction sought with a large enough effect in the repeat runs; an effect the other way counts as inactive or inconclusive; note: nearly all actives have a fitted effect of over 50% in size; note: potency is the fitted concentration of half-maximal effect)
Method in brief: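 Cells (VDR-UAS-bla HEK 293T) are plated, rested 4 h at 37C, dosed with compound and 3 nM final 1-alpha,25-dihydroxy vitamin D3, and incubated 16 h. Viability is taken from CellTiter-Glo luminescence in the reporter wells.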

[10] = target: Retinoic acid receptor RXR-alpha (Homo sapiens) (UniProt P19793); experiment: qHTS assay to identify small molecule agonists of the RXR signaling pathway (AID 1159527); note: nearly all actives have a fitted effect of over 35% in size; note: potency is the fitted concentration of half-maximal effect
Sequence of Retinoic acid receptor RXR-alpha (Homo sapiens) (P19793 whole entry, looked up): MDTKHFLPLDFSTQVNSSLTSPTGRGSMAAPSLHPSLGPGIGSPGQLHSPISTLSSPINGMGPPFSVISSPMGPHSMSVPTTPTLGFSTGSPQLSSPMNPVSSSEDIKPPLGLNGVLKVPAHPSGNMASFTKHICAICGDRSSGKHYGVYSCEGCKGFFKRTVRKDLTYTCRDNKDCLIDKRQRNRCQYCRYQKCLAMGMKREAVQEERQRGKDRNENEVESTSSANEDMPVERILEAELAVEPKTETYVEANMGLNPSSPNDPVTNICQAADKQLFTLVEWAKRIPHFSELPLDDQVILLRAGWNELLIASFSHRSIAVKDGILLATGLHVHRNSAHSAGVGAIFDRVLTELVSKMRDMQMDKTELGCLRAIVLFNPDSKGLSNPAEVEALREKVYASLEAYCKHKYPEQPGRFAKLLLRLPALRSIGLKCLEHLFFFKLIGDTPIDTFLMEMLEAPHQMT
Method in brief: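 qHTS of the Tox21 10K library in GeneBLAzer RXR-alpha HEK 293T cells carrying a beta-lactamase reporter […]; 16 hr treatment, 9-cis retinoic acid as agonist control, FRET read-out.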

CC(C)(C)c1cc(CCC(=O)OCC(COC(=O)CCc2cc(C(C)(C)C)c(O)c(C(C)(C)C)c2)(COC(=O)CCc2cc(C(C)(C)C)c(O)c(C(C)(C)C)c2)COC(=O)CCc2cc(C(C)(C)C)c(O)c(C(C)(C)C)c2)cc(C(C)(C)C)c1O
inactive: Potency [1] | Potency [2] | Potency [3] | outcome [4] | Potency [5] | Potency [6] | Potency [7] | Potency [8]

Cc1cc(C)c(S(=O)(=O)O)cc1N=Nc1cc(S(=O)(=O)O)c2ccccc2c1O
inactive: Potency [1] | Potency [9] | Potency [2] | Potency [3] | outcome [4] | Potency [5] | Potency [6] | Potency [7] | Potency [8]

Nc1nc(CC(=O)O)cs1
inactive: Potency [1] | Potency [9] | Potency [2] | Potency [3] | outcome [4] | Potency [5] | Potency [6] | Potency [7] | Potency [8]

O=C(NN1CCCC1)NS(=O)(=O)c1ccc(Cl)cc1
inactive: Potency [1] | Potency [9] | Potency [2] | Potency [3] | outcome [4] | Potency [5] | Potency [6] | Potency [7] | Potency [8] | Potency [10]

COc1ccc(OC)c(OC)c1
inactive: Potency [1] | Potency [9] | Potency [2] | Potency [3] | outcome [4] | Potency [5] | Potency [6] | Potency [7] | Potency [8]

CCOc1cc(OCC)c(C(=O)CCC(=O)O)cc1OCC
inactive: Potency [1] | Potency [9] | Potency [2] | Potency [3] | outcome [4] | Potency [5] | Potency [6] | Potency [7] | Potency [8]

Nc1nc(N)c2nc(CNc3ccc(C(=O)N[C@@H](CCC(=O)O)C(=O)O)cc3)cnc2n1
active: Potency [1] 28.8 nM | Potency [9] 28.8 nM | Potency [3] 51300 nM
inactive: Potency [2] | outcome [4] | Potency [5] | Potency [6] | Potency [7] | Potency [8]

C1=Cc2ccccc2C1
inactive: Potency [1] | Potency [9] | Potency [2] | Potency [3] | outcome [4] | Potency [5] | Potency [6] | Potency [7] | Potency [8] | Potency [10]

CC(=O)/C=C/C1C(C)=CCCC1(C)C (stereo not given)
inactive: Potency [1] | Potency [9] | Potency [2] | Potency [3] | outcome [4] | Potency [5] | Potency [6] | Potency [7] | Potency [8]

O=C(O)COC(=O)Cc1ccccc1Nc1c(Cl)cccc1Cl
inactive: Potency [1] | Potency [9] | Potency [2] | Potency [3] | outcome [4] | Potency [5] | Potency [6] | Potency [7] | Potency [8]

CCCCCCCCCC=O
inactive: Potency [1] | Potency [2] | Potency [3] | outcome [4] | Potency [5] | Potency [6] | Potency [7] | Potency [8]

CC[C@H](C)[C@@H](C(=O)O)n1sc2ccccc2c1=O
inactive: Potency [1] | Potency [9] | Potency [2] | Potency [3] | outcome [4] | Potency [5] | Potency [6] | Potency [7] | Potency [8]

Cc1nc2ccccc2n1Cc1ccc(Cl)cc1
inactive: Potency [2] | Potency [3] | outcome [4] | Potency [5] | Potency [7] | Potency [8]
active: Potency [6] 2660 nM

C=CC[N+]1([C@H]2C[C@H]3[C@@H]4CC[C@H]5C[C@H](OC(C)=O)[C@@H](N6CCCCC6)C[C@]5(C)[C@H]4CC[C@]3(C)[C@H]2OC(=O)CC)CCCCC1
inactive: Potency [1] | Potency [9] | Potency [2] | Potency [3] | outcome [4] | Potency [5] | Potency [6] | Potency [7] | Potency [8]

CN(C)C/C=C(/c1ccc(Br)cc1)c1cccnc1
inactive: Potency [1] | Potency [9] | Potency [2] | Potency [3] | outcome [4] | Potency [5] | Potency [6] | Potency [7] | Potency [8] | Potency [10]

CN1CCC(=C2c3ccccc3CCc3sccc32)CC1
inactive: Potency [1] | Potency [2] | Potency [3] | outcome [4] | Potency [5] | Potency [6] | Potency [7] | Potency [10]

CCOC(=O)CC(C)C
inactive: Potency [1] | Potency [9] | Potency [2] | Potency [3] | outcome [4] | Potency [5] | Potency [6] | Potency [7] | Potency [8]

CC[C@H](C)[C@H](N)C(=O)O
inactive: Potency [1] | Potency [9] | Potency [2] | Potency [3] | outcome [4] | Potency [5] | Potency [6] | Potency [7] | Potency [8]

Cc1cccc(Oc2ccccc2)c1
inactive: Potency [9] | Potency [2] | Potency [3] | outcome [4] | Potency [5] | Potency [6] | Potency [7] | Potency [8]

CC(=O)c1ccc2c(c1)[C@H](NC(=O)c1ccc(F)cc1)[C@@H](O)C(C)(C)O2
inactive: Potency [1] | Potency [9] | Potency [2] | Potency [3] | outcome [4] | Potency [5] | Potency [6] | Potency [7] | Potency [8]

CN1CCN(C2=Nc3cc(Cl)ccc3Nc3ccccc32)CC1
inactive: Potency [9] | Potency [2] | Potency [3] | outcome [4] | Potency [5] | Potency [6] | Potency [7] | Potency [8]

NC[C@H]1O[C@H](O[C@H]2[C@H](O)[C@@H](O[C@H]3O[C@H](CO)[C@@H](O)[C@H](N)[C@H]3O)[C@H](N)C[C@@H]2N)[C@H](O)[C@@H](O)[C@@H]1O
inactive: activity change, negative = cytotoxicity [1] -10.2% [at 5.95 µM] | viability change, negative = cytotoxic [9] 9.2% [at 6.95 µM] | activity, negative = cytotoxic [2] -4.89% [at 6.95 µM] | activation [3] -2.16% [at 6.95 µM] | activity change, negative = cytotoxicity [4] -9.96% [at 6.95 µM] | activity, negative = cytotoxicity [5] 1.78% [at 8.39 µM] | activity change, negative = inhibition [6] -16.2% [at 8.39 µM] | viability change, negative = cytotoxic [7] -4.71% [at 6.97 µM] | activation [10] 3.4% [at 6.98 µM]

c1ccc(CNCc2ccccc2)cc1
inactive: Potency [1] | Potency [9] | Potency [2] | Potency [3] | outcome [4] | Potency [5] | Potency [6] | Potency [7] | Potency [8]

C[C@@H](C1=C(CCN(C)C)Cc2ccccc21)c1ccccn1
inactive: Potency [1] | Potency [2] | Potency [3] | outcome [4] | Potency [5] | Potency [6] | Potency [7] | Potency [10]

O=C(O)C1CCC(C(=O)O)CC1 (stereo not given)
active: Potency [10] 5480 nM
inactive: Potency [1] | Potency [9] | Potency [2] | Potency [3] | outcome [4] | Potency [5] | Potency [6] | Potency [7]
